Columns and labels:
Experiment in all cases: PBM binding z-score (relative to random genomic background probes); higher = stronger binding; sequences stand for … in GC…GCGATTGACAGCGTAGAATGAAGG
[1] = system: PPARg:RXRa DBDmut IVT, anti-RXR (DBD mutation: RXRa K156A/R161A, NR concentration 270 nM, RXRa partner concentration 90 nM)
Procedure, shortened: (§1)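 The probes on custom Agilent 4×180K protein-binding microarrays were double-stranded, with 34-nt variable regions bearing direct-repeat seeds, single-nucleotide variants, half-site ablations and random human genomic background sequences. Incubation lasted 1 h with ligand-free nuclear receptor dimers in PBS pH 7.4, 2% milk, 0.02% Triton X-100, 1 mM DTT, 0.2 mg/mL BSA and 0.4 mg/ml salmon testes DNA. Antibodies against each partner (one per run) detected bound dimers, and fluorescence scans were regression-normalized. Binding z-scores take the random background probes as reference.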

[2] = system: PPARg:RXRa IVT, anti-PPARg (NR concentration 270 nM, RXRa partner concentration 90 nM)
Procedure, shortened: as §1

[3] = system: PPARg DBDmut:RXRa IVT, anti-PPARg (DBD mutation: PPARg1 K132A/R137A, NR concentration 270 nM, RXRa partner concentration 90 nM)
Procedure, shortened: as §1

[4] = system: PPARg DBDmut IVT, anti-PPARg (DBD mutation: PPARg1 K132A/R137A, NR concentration 270 nM)
Procedure, shortened: as §1

[5] = system: PPARg homodimer (NR concentration 180 nM)
Procedure, shortened: as §1

[6] = system: PXR:RXRa (NR concentration 270 nM, RXRa partner concentration 90 nM)
Procedure, shortened: as §1

[7] = system: PXR homodimer (NR concentration 270 nM)
Procedure, shortened: as §1

[8] = system: RARa:RXR (NR concentration 270 nM, RXRa partner concentration 90 nM)
Procedure, shortened: as §1

[9] = system: RARa homodimer (NR concentration 270 nM)
Procedure, shortened: as §1

[10] = system: RARb:RXRa (NR concentration 270 nM, RXRa partner concentration 90 nM)
Procedure, shortened: as §1

[11] = system: RARb homodimer (NR concentration 270 nM)
Procedure, shortened: as §1

[12] = system: RARg:RXRa (NR concentration 270 nM, RXRa partner concentration 90 nM)
Procedure, shortened: as §1

[13] = system: RARg homodimer (NR concentration 270 nM)
Procedure, shortened: as §1

[14] = system: RXRa DBDmut IVT, anti-RXR (DBD mutation: RXRa K156A/R161A, NR concentration 90 nM)
Procedure, shortened: as §1

[15] = system: RXRa homodimer (NR concentration 180 nM)
Procedure, shortened: as §1

[16] = system: THRa:RXRa (NR concentration 90 nM, RXRa partner concentration 90 nM)
Procedure, shortened: as §1

[17] = system: THRa homodimer (NR concentration 90 nM)
Procedure, shortened: as §1

[18] = system: VDR homodimer (NR concentration 270 nM)
Procedure, shortened: as §1

Sequence	PBM binding z-score [1]	PBM binding z-score [2]	PBM binding z-score [3]	PBM binding z-score [4]	PBM binding z-score [5]	PBM binding z-score [6]	PBM binding z-score [7]	PBM binding z-score [8]	PBM binding z-score [9]	PBM binding z-score [10]	PBM binding z-score [11]	PBM binding z-score [12]	PBM binding z-score [13]	PBM binding z-score [14]	PBM binding z-score [15]	PBM binding z-score [16]	PBM binding z-score [17]	PBM binding z-score [18]
ATCTCTAGGTAAAGATAGTTCAGTGACTGCAAAT	2.25	1.52	1.25	0.496	0.972	1.06	0.522	0.54	1.52	0.693	1.33	0.534	0.542	0.648	-0.00287	0.905	0.426	0.571
CTCGAAAGGTCGGTTGAGGTGAGTCTACGGATAA	0.22	0.948	-0.0486	-0.386	1.13	3.39	-0.0836	2.2	-0.523	2.97	2.36	2.73	2.99	1.03	2.34	5.01	1.58	0.44
AGTCAAAGTTCCTCTAGGTAACGTAAGATATGCT	-0.227	1.14	-0.00849	0.378	-0.0696	0.0815	-0.225	0.241	0.00507	0.881	-0.0173	0.433	0.491	0.711	0.183	1.23	-0.0927	0.297
TTACCAAGGTGAGCTGAGGTCGATGATCCAACTC	0.764	2.27	-0.223	-0.4	-0.24	3.58	-0.352	1.23	-0.656	1.72	1.56	1.03	1.05	-0.52	1.06	4.48	1.6	0.355
CAAACTAGGACAAGAGGTCAAAGTCCGCTTCCCG	5.17	5.25	1.06	0.504	3.1	5.45	2.97	5.92	0.963	4	4.38	5.63	4.63	2.33	6.3	3.92	1.89	4.42
TCTGCTAGGTCAACGATGGTCAGATAATCTGCTA	4.35	4.34	-0.0109	0.256	1.82	2.15	-0.779	2.44	-0.13	4.26	3.47	3.89	5.5	0.978	3.11	3.17	0.478	-0.329
ATCTATAGGTAACAAGTTCAGTGAAAGAGAGGAC	2.14	1.83	1.5	1.51	1.15	1.72	1.68	1.74	1.48	1.72	2.01	1.61	1.59	1.56	1.19	1.33	0.91	2.47
ATCGAAAGGTCGTGAGGTGAATATACAGAAAGGC	0.388	2.93	1.73	0.704	2.17	3.53	0.656	4.96	1.14	4.12	3.06	4.98	3.95	1.72	5.61	3.72	1.77	1.24
CAAACTAGTTCACAGAGGTCAAAGTCCGTGCGTA	2.43	3.25	0.945	0.72	4.3	7.16	14.3	7.22	2.73	4.46	4.92	6.03	5.68	3.93	6.83	4.01	1.93	7.92
GATACAGGGTCAGCTAGAGGCCAGAGGATGGAAA	1.05	2.27	0.0573	-0.276	2.33	3.12	-0.127	4.59	0.2	4.17	3.55	6.91	4.81	1.22	4.69	2.93	0.198	0.847
AATACAGGGTTATCGTAGGCCAGAGTACGCACAG	0.539	1.12	0.626	0.739	0.97	1.59	-0.0696	1.79	0.276	1.3	1.09	1.52	1.11	0.484	2.28	3.61	0.15	1.12
TCATAGAGGTAATACAGGTGAAAGTCGGCATCTA	2.41	1.82	0.716	0.411	0.49	0.522	-0.0711	1.04	0.214	0.478	0.233	0.441	0.488	1.01	1.16	1.4	-0.345	0.0318
CCTACTGGGCCAAAAAGGTCATTTATGCCGATAA	3.34	3.95	0.881	-0.177	3.37	4.67	3.36	4.88	1.02	3.7	4.03	4.11	3.43	0.766	4.35	2.85	0.395	2.46
TCATATAGGTAAAGGTAAAAGTCGAACGATATGA	3.98	3.36	1.85	1.27	0.454	0.53	0.308	0.709	1.3	0.845	0.156	0.701	0.679	0.705	1.11	0.531	-0.456	-0.0631
TCATATAGGTAACGGTGAAAGTCGAACGATATGA	4.89	4.04	1.45	1.23	-0.0318	0.0146	-0.0521	0.23	0.533	0.479	-0.17	0.474	0.423	0.399	0.79	-0.0623	-0.6	-0.165

— the supplement of paper PMC6555819
